Reference: PubChem BioAssay
Where “and” joins values, the source holds several entries; their conditions need not be identical. Equal values may be shown once. Calls of active or inactive are those of the source.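 Rule for the calls, unless noted: active = normalized viability below 100% at a tested concentration; inactive = the rest.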

Assays:
[1] = ovarian cancer cell viability with rucaparib, profiling panel, oncology-focused library, rucaparib conditional (AID 1508598); conditions: patient-derived ovarian cancer cells, CellTiter-Glo viability, 144 h, active compounds read low
[2] = molecular target: NAD(+) hydrolase SARM1 (Homo sapiens) (UniProt Q6SZW1); assay: SARM1 TIR NADase inhibitors, cell lysate, NAD-Glo luminescence (AID 1508614;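 active = compound whose remaining NAD level is above about 45 nM, limit read from the data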;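 note: higher remaining NAD means stronger inhibition of SARM1 NADase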); conditions: SAM-TIR HEK293T lysate NADase, at 1 µM, active compounds read high
NAD(+) hydrolase SARM1 (Homo sapiens), sequence (Q6SZW1 whole entry, looked up, the tested form may be a part): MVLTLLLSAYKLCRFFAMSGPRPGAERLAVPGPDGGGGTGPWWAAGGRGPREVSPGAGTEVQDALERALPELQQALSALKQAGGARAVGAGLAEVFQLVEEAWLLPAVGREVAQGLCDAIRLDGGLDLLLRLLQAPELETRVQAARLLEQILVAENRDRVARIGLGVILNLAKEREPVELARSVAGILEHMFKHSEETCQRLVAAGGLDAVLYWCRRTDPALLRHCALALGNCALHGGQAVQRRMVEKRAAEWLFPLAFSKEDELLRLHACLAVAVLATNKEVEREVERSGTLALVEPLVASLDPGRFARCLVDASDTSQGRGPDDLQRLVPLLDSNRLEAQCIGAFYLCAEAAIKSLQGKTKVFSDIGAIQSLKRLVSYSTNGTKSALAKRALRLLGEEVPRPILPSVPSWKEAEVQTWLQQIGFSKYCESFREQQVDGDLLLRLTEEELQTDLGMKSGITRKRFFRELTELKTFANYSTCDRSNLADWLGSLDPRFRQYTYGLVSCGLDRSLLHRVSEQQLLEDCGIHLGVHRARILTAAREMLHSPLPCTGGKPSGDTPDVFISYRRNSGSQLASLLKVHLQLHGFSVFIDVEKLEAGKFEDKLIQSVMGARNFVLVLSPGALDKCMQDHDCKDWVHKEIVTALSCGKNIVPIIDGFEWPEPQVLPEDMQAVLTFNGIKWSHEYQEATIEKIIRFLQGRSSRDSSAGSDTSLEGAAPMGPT

[3] = molecular target: Mitogen-activated protein kinase 7 (Homo sapiens) (UniProt Q13164); assay: ERK5 transactivation activators in reporter cells, primary screen, cell-based, HTS (AID 1508626;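 active = luciferase signal above three times the same-plate solvent-only control wells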;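 note: luciferase driven by Gal4-ERK5 fusion binding five Gal4 sites before minimal TATA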); conditions: HeLa Gal4-ERK5 transactivation, 18 h, at 5 µM, active compounds read high
Mitogen-activated protein kinase 7 (Homo sapiens), sequence (Q13164 whole entry, looked up, the tested form may be a part): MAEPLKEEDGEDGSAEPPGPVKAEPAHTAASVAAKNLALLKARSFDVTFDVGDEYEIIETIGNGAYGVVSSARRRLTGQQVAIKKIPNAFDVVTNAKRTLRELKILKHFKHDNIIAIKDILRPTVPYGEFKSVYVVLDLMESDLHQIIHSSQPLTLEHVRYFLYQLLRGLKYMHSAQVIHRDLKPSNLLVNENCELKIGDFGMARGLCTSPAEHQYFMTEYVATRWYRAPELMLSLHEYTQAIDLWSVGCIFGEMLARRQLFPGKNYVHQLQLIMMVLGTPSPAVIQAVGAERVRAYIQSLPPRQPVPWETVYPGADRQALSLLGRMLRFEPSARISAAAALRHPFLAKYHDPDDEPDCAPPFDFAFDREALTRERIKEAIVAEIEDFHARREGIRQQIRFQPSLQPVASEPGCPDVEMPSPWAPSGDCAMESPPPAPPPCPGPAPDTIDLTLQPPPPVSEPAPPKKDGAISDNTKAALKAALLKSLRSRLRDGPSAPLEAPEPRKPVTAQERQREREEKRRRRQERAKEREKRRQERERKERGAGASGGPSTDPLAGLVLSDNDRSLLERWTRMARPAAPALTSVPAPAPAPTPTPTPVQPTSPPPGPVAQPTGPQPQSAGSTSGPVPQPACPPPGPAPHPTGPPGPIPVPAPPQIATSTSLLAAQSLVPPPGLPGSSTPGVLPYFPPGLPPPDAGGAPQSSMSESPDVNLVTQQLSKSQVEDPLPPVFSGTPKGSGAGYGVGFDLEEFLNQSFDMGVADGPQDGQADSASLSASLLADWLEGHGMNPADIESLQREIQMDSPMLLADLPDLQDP

[4] = viability rescue of complex I mutant cybrids, primary screen, cell-based, galactose medium, ATP luminescence (AID 1645843;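 active = z-score of at least 1.8 in each of two replicates, scored against plate mean and spread of sample wells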;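 note: positive z means more ATP and so rescue of galactose-driven cybrid death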); conditions: complex I mutant cybrid cells, 72 h, active compounds read high
F380Y = assay: modulators of BK channel variants, profiling panel, selectivity assay, cell-based, U2OS BacMam, thallium flux, beta subunits (AID 1259406;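 active = thallium flux through the channel raised or lowered by more than 3 SD from vehicle-only wells, actives on both sides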;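 note: initial slope of Thallos dye fluorescence rise after thallium is added; log ratio against the mean of 0.3% DMSO vehicle wells on the same plate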); conditions: at 30 µM
F380Y/beta2Delta = assay: as above; conditions: at 30 µM
[5] = molecular target: Calcium-activated potassium channel subunit alpha-1 (Homo sapiens) + Leucine-rich repeat-containing protein 26 (Homo sapiens) (UniProt Q12791+Q2I0M4); assay: as above; conditions: F380Y/Slo1WT/gamma1, at 30 µM
Calcium-activated potassium channel subunit alpha-1 (Homo sapiens) + Leucine-rich repeat-containing protein 26 (Homo sapiens), sequence (Q2I0M4 whole entry, looked up, one chain of several): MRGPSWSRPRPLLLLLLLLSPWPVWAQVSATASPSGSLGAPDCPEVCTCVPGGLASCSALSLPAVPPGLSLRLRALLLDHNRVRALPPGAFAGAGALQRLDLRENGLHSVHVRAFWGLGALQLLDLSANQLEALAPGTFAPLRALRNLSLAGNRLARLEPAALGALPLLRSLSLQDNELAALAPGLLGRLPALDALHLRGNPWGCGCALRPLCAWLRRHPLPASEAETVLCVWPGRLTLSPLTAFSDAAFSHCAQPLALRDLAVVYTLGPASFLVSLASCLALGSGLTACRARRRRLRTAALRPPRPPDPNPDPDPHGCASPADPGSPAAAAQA

R275C = assay: as above; conditions: at 30 µM
R275C/beta1 = assay: as above; conditions: at 30 µM
R275C/beta2Delta = assay: as above; conditions: at 30 µM

CCN(CC)C(=S)SSC(=S)N(CC)CC
inactive: viability ([1]; at 0.00122 µM, OCI-C5x cells, with rucaparib 10 µM, 100% = cells with rucaparib alone) 122% | viability ([1]; at 0.00122 µM, OCI-C5x cells, without rucaparib) 146% | viability ([1]; at 0.00488 µM, OCI-C5x cells, with rucaparib 10 µM, 100% = cells with rucaparib alone) 117% | viability ([1]; at 0.00488 µM, OCI-C5x cells, without rucaparib) 130% | viability ([1]; at 0.0195 µM, OCI-C5x cells, with rucaparib 10 µM, 100% = cells with rucaparib alone) 128% | viability ([1]; at 0.0195 µM, OCI-C5x cells, without rucaparib) 126% | viability ([1]; at 0.0781 µM, OCI-C5x cells, with rucaparib 10 µM, 100% = cells with rucaparib alone) 120% | viability ([1]; at 0.0781 µM, OCI-C5x cells, without rucaparib) 120% | viability ([1]; at 0.0781 µM, OCI-P5x cells, with rucaparib 20 µM, 100% = cells with rucaparib alone) 104% | viability ([1]; at 0.0781 µM, OCI-P5x cells, without rucaparib) 131% | viability ([1]; at 0.313 µM, OCI-C5x cells, with rucaparib 10 µM, 100% = cells with rucaparib alone) 135% | viability ([1]; at 0.313 µM, OCI-C5x cells, without rucaparib) 136% | viability ([1]; at 0.313 µM, OCI-P5x cells, with rucaparib 20 µM, 100% = cells with rucaparib alone) 102% | viability ([1]; at 0.313 µM, OCI-P5x cells, without rucaparib) 129% | viability ([1]; at 1.25 µM, OCI-C5x cells, with rucaparib 10 µM, 100% = cells with rucaparib alone) 121% | viability ([1]; at 1.25 µM, OCI-C5x cells, without rucaparib) 135% | viability ([1]; at 1.25 µM, OCI-P5x cells, with rucaparib 20 µM, 100% = cells with rucaparib alone) 103% | viability ([1]; at 1.25 µM, OCI-P5x cells, without rucaparib) 116% | viability ([1]; at 5 µM, OCI-C5x cells, with rucaparib 10 µM, 100% = cells with rucaparib alone) 113% | viability ([1]; at 5 µM, OCI-C5x cells, without rucaparib) 129% | viability ([1]; at 5 µM, OCI-P5x cells, with rucaparib 20 µM, 100% = cells with rucaparib alone) 110% | viability ([1]; at 5 µM, OCI-P5x cells, without rucaparib) 120% | remaining NAD [2] 10 nM | luciferase signal [3] 16 AU | z-score [4] -1.35 and -1.44 and -2.44 | log fold change Tl+ flux (F380Y) -0.0143 | log fold change Tl+ flux (F380Y/beta2Delta) 0.0251 | log fold change Tl+ flux (R275C) 0.00507 | log fold change Tl+ flux (R275C/beta2Delta) 0.0247
active: viability ([1]; at 0.000305 µM, OCI-P5x cells, with rucaparib 20 µM, 100% = cells with rucaparib alone) 78.8% | viability ([1]; at 0.000305 µM, OCI-P5x cells, without rucaparib) 89.7% | viability ([1]; at 0.00122 µM, OCI-P5x cells, with rucaparib 20 µM, 100% = cells with rucaparib alone) 76.6% | viability ([1]; at 0.00122 µM, OCI-P5x cells, without rucaparib) 90.8% | viability ([1]; at 0.00488 µM, OCI-P5x cells, with rucaparib 20 µM, 100% = cells with rucaparib alone) 75.9% | viability ([1]; at 0.00488 µM, OCI-P5x cells, without rucaparib) 86.5% | viability ([1]; at 0.0195 µM, OCI-P5x cells, with rucaparib 20 µM, 100% = cells with rucaparib alone) 74.6% | viability ([1]; at 0.0195 µM, OCI-P5x cells, without rucaparib) 78.5% | log fold change Tl+ flux [5] 0.093 | log fold change Tl+ flux (R275C/beta1) 0.145
